According to ChEMBL document CHEMBL3988442, “University of Dundee, Small-Polar-MMV Screening Library” (2021):
Hit rate of the full screen: of about 48,000 compounds, about 13,000 (27%) showed an effect of 50% or more. This is one part of the list.

tested on: Wolbachia pipientis; experiment: Anti-Wolbachia Cell-Based Screen; type: functional; parameters: scale not given: in the data most compounds retested in dose-response had high values; settings: 5 µM

Compound | Percent Effect [%]
Cc1n[nH]c(C)c1CNc1nc(-c2ccco2)nc2c1CCNCC2 | 0.9084
O=C(O)[C@@]12CN(c3cnccn3)C[C@@H]1CN(C1CCCC1)C2 | 11.78
O=C(Nc1nccs1)N(CCO)Cc1ccsc1 | -2.808
CCc1nc2c(N3CCCC(c4nccn4CCOC)C3)ncnc2o1 (stereo not given) | -3.273
CN1CC2(CCN(Cc3cccnc3)CC2)c2cccc(F)c21.Cl | 16.02
O=C([C@H]1COC[C@H]2CN(C3CCOCC3)C[C@H]21)N1CCCCO1 | 5.01
CC(C)(O)CN1CCC(=O)N(Cc2ccco2)Cc2cc(F)ccc21 | 108.3
CN(C)CCOc1cccc(CN2CCCC3(C2)CN(C)C(=O)O3)c1 (stereo not given) | 103.2
O=C(CN1C=Nc2ccccc2S1(=O)=O)NC1CCCCC1 | -27.98
COc1ccc(-c2nnc([C@H]3CCN(CC(C)(C)C)C3)o2)cc1 | 4.195
Cc1nn(C(C)C)c(C)c1CN1CCC(c2cc(C(C)C)n[nH]2)CC1 | 4.458
O=c1cc(N2CCCCC2)cnn1CC(O)C(F)(F)F (stereo not given) | 110.9
CCC(C(=O)NCc1ccccn1)N(c1cccc(C)c1)S(C)(=O)=O (stereo not given) | 1.713
Cc1ccc(N2CCCc3sc(C(=O)NCc4cccnc4)nc32)nn1 | 10.28
Cc1ccc(C(=O)NCc2ccnc(N3CCN(C)CC3)c2)cn1 | -19.75
CC(C)CNC(=O)N1C[C@H]2CC[C@@]3(N=C(c4ccccc4)NC3=O)[C@H]2C1 | -1.799
COCCNC(=O)C[C@@H]1COC[C@H]2CN(C(=O)COC)C[C@@H]12 | 99.69
CCn1cc(CN2CCN(Cc3cc(C)cc(C)c3)C(=O)C2)cc1C#N | -8.463
O=C(c1nc(=O)[nH][nH]1)N1CCCN(CC2CCCCC2)CC1 | 4.28
c1ccc(-c2noc([C@@H]3Cc4nc[nH]c4CN3)n2)cc1 | -8.482
Cc1ncc2c(n1)CN(CC(=O)Nc1c(C)nn(C)c1C)CC2 | 114.4
CN(C)S(=O)(=O)N1CC[C@]2(C[C@@H](OCc3ccccn3)CO2)C1.O=C(O)C(F)(F)F | -10.12
CN(CC(=O)NCc1ccccn1)CC1CCCN1c1cccnn1 (stereo not given) | -6.159
CC(=O)N1CCC2(CC1)CN(C(=O)c1cccnc1)c1ccc(F)cc12.O=C(O)C(F)(F)F | 91.49
Cc1nnc(CN(C)CC2CCCCC2)o1 | 96.6
COCCN1CC(Nc2nc(C3CCCC3)nc3c2cnn3C)CC1=O (stereo not given) | -0.7638
O=C1CCCN1Cc1noc(-c2ccc(Cl)cc2)n1 | 123.5
O=c1c2cccc(Cl)c2ncn1C1CCNC1 (stereo not given) | 5.785
Cc1nccn1CC1CCCN(C(=O)c2cnn(C)c2)C1 (stereo not given) | 93.77
Cn1nccc1-c1nc2c(cc1C(=O)O)CCN(C(=O)C1CC1)CC2.O=C(O)C(F)(F)F | -10.62
